Bioassay records (PubChem)
UGM FP inh – M. tuberculosis UGM enzyme inhibitors, primary screen, biochemical, fluorescence polarization, single point | UDP-galactopyranose mutase (Mycobacterium tuberculosis (strain ATCC 25618 / H37Rv)), … | purified UGM, fluorescence polarization probe displacement | inhibition, % at 10 µM | actives 0.06% (n = 320,000); in the data active = inhibition above about 10%, passing the limit was not always enough
Target sequence (P9WIQ1 whole entry, looked up): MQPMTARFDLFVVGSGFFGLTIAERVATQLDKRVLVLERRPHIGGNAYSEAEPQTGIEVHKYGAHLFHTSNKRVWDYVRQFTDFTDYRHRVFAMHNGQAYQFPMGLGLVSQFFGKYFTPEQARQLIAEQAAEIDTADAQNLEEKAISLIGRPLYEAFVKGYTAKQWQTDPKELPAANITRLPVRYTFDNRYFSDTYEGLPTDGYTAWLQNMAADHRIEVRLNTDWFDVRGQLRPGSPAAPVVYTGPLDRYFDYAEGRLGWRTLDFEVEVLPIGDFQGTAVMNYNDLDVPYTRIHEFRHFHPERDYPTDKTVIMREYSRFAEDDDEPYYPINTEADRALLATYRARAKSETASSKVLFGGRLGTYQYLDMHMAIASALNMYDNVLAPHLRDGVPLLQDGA
Mtb bLac sens – beta-lactam sensitization of Mtb H37Rv, H37Rv | M. tuberculosis H37Rv growth with meropenem, percent inhibition | inhibition, % at 25 µM | actives 0.27% (n = 330,000) | AID 434955, 2010; call rule not given here;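 also: growth measured after seven days incubation then overnight dye step; 0% = bacteria only wells and 100% = bacteria with antibiotic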
GDH-TPI counter-1 – GDH-TPI coupling enzyme inhibitors, primary screen, artefact control for M. tuberculosis FBA inhibitor project, biochemical, absorbance, full deck; actives 1.2% (n = 360,000); inhibition, % at 4.8 µM; AID 588335, 2011; GDH-TPI coupled enzyme counterscreen, NADH absorbance; in the data active = inhibition above about 30%;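 also: 0% = DMSO wells and 100% = wells lacking the enzyme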
Rv3671c inh – Rv3671c serine protease inhibitors, primary screen, biochemical, fluorescence polarization, M. tuberculosis H37Rv. inhibition, % at 5.96 µM. actives 0.048% (n = 320,000). AID 2606, 2010. P9WHR9; in the data active = inhibition above about 38%;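 also: extracellular domain of Rv3671c used as enzyme; 0% = enzyme with DMSO and 100% = no enzyme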
FBA Mtb inh – Mtb FBA enzyme inhibitors, primary screen, biochemical, fluorescence, strain H37Rv; Fructose-bisphosphate aldolase (Mycobacterium tuberculosis (strain ATCC 25618 / H37Rv)), …; purified M. tuberculosis FBA, fluorescence read-out; inhibition, % at 1 µM; actives 2.3% (n = 360,000); AID 588726, 2011;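 also: 0% = vehicle and 100% = reference inhibitor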
RecA splice inh – Mtb RecA intein splicing inhibitors, primary screen, biochemical, fluorescence, HTS; Protein RecA (Mycobacterium tuberculosis (strain ATCC 25618 / H37Rv)), P9WHJ3; cell-free RecA intein splicing; inhibition, % (no concentration beside the values); actives 0.75% (n = 290,000); AID 2221, 2009; in the data active = inhibition above about 30%;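 also: 0% = vehicle wells and 100% = reference inhibitor control wells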
Mtb FBA confirm – M. tuberculosis aldolase blockers, biochemical, fluorescence, strain H37Rv, confirmation; AID 651616, 2012; shares compounds with FBA Mtb inh; inhibition, % at 1 µM; purified M. tuberculosis FBA, fluorescence read-out; actives 78% (n = 5,600);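 also: 0% = vehicle wells and 100% = reference inhibitor wells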
GDH-TPI counter-2 – GDH-TPI coupling enzyme inhibitors, artefact control for M. tuberculosis FBA inhibitor project, biochemical, fluorescence, high throughput; shares compounds with FBA Mtb inh; GDH-TPI coupled enzyme counterscreen; inhibition, % at 1 µM; actives 81% (n = 5,600); AID 652141, 2013; in the data active = inhibition above about 10%
GDH-TPI dose – GDH-TPI coupling enzyme inhibitors, dose response, artefact control for M. tuberculosis FBA inhibitor project, biochemical, fluorescence, IC50 | shares compounds with FBA Mtb inh | AID 652145, 2013 | GDH-TPI coupled enzyme assay, artifact counterscreen | IC50, µM | actives 79% (n = 170); call rule not given here
Active calls of the source: *; / = not tested or not shown; + = active, no number. Hits are enriched below; roughly 4% of the tested compounds scored in any of these assays. Rule as the data show it, unless noted: active = inhibition above about 27%; inactive = the rest.

SMILES	UGM FP inh	Mtb bLac sens	GDH-TPI counter-1	Rv3671c inh	FBA Mtb inh	RecA splice inh	Mtb FBA confirm	GDH-TPI counter-2	others
Cc1nc(CN2C(=O)C3(CCC3)ON=C2c2cccc(Cl)c2)cs1	/	/	5	/	-2	/	/	/
O=C1CC(C(=O)Nc2ccc(O)c(C(=O)O)c2)C(c2ccccc2)O1 (stereo not given)	-1	5	8	2	59*	0	143*	165*
Cc1ccc(C(=O)NNc2c3ccccc3nc3ccccc23)cc1	0	22	23	11	36*	-22	97*	103*
CCN1CCSc2ccc(C(=O)NCc3cc(Br)ccc3OC)cc21	-1	-8	-7	3	37*	-8	102*	76*
CC(C)(C)c1ccc(-c2nc(C#N)c(NCCCn3ccnc3)o2)cc1	1	97	11	3	40*	/	108*	103*
CCCOc1ccc(-c2nc(C#N)c(NCCCn3ccnc3)o2)cc1	2	99	15	6	105*	5	105*	81*
Cc1ccc(C)c(N2CCN(C(=S)Nc3ccc4nc(N5CCOCC5)cc(C)c4c3)CC2)c1	4	1	9	15	27*	-1	89*	64*
Cc1nn(CC(=O)N(C)Cc2ccccc2)c(=O)c2cccn12	1	-4	4	6	4	-2	/	/
COc1ccccc1-c1cc(C(=O)O)c2c(=O)n(C)c(=O)n(Cc3ccccc3)c2n1	3	-4	3	-6	38*	-4	-3	-5
CC1=CC(c2ccccc2)n2nc(NC(=O)CCC(=O)O)nc2N1 (stereo not given)	-4	-3	28	-4	81*	-20	-4	-5
Cc1cc(C)c2c(N)c(C(=O)NN3CC(=O)N(c4ccccc4)CC3=O)sc2n1	-2	3	2	8	57*	-22	188*	129*
COc1ccc(CCNC(=O)c2ccc3ccccc3n2)cc1	2	0	1	-4	-4	6	/	/
O=C(OCC(=O)N1CCCc2ccccc21)c1ccccc1OC(F)F	4	-2	1	2	-2	/	/	/
Cc1ccc(S(=O)(=O)N2C[C@H]3C(=O)C[C@@H](c4ccc(Cl)cc4)N(S(=O)(=O)c4ccc(C)cc4)[C@H]3C[C@H]2c2cccc3ccccc23)cc1	/	/	/	/	3	/	/	/
O=C1c2ccccc2NC(c2cccc(O)c2)N1Cc1ccco1 (stereo not given)	3	-4	1	-7	60*	-3	107*	70*
O=S(=O)(c1ccc2c(c1)CCCN2)N1CCCC1	-2	-1	3	-2	1	/	/	/
Cc1ccc(-c2cc(C(F)F)nc(S(C)(=O)=O)n2)cc1	1	99	20	-3	34*	46*	112*	86*
CC(=O)NC(c1ccco1)c1cc(Cl)c2ccccc2c1O (stereo not given)	3	5	12	-1	37*	/	+	+
O=C(O)/C=C\C(=O)Nc1ccccc1C(=O)NCc1ccccc1	4	1	10	-1	52*	0	-5	-3
CNC(=S)N1N=C(c2ccccc2)CC1c1ccccc1Cl (stereo not given)	4	3	6	-2	2	-5	/	/
CCCCCn1c(NC(=O)c2ccco2)c(C(=O)OCC)c2nc3ccccc3nc21	-2	4	17	-29	54*	-77	134*	100*
CN(C)S(=O)(=O)c1cccc(NC(=S)N/N=C/C2CC=CCC2)c1 (stereo not given)	-1	-1	-8	-4	0	6	/	/
COc1ccc2cc3cc(C(=O)N4CCN(C5CCCCC5)CC4)oc3nc2c1	-2	0	9	-4	50*	-1	23	5	GDH-TPI dose=1.7*
OC[C@@H](O)[C@@H](O)[C@H](O)[C@H](O)CO	2	3	3	-1	4	-1	/	/
CCN(CC)c1ccc(/C=C(\C#N)C(N)=O)cc1	/	/	6	/	-29	/	/	/
SMILES	UGM FP inh	Mtb bLac sens	GDH-TPI counter-1	Rv3671c inh	FBA Mtb inh	RecA splice inh	Mtb FBA confirm	GDH-TPI counter-2	others
O=C1c2cccc3cccc(c23)C(=O)N1c1ccncc1	-1	-1	9	6	26	/	/	/
CC(C)C[C@H](NC(=O)N1CCn2c1nc1ccccc12)C(=O)N[C@H](Cc1ccccc1)C(=O)O	3	-4	4	-8	1	-1	/	/
O=C(/C=C/c1cccs1)NC(=S)NNC(=O)c1ccccc1O	0	6	25	23	28*	10	-1	3
CCC(OC(=O)CN1C(=O)C(=O)c2ccccc21)C(=O)Nc1ccccc1OC (stereo not given)	/	/	3	/	-1	0	/	/
Cc1cc(-c2nc3ccccc3o2)c2ccccc2n1	1	50	23	-24	34*	4	15	-2	GDH-TPI dose=5.7*
COCCCNc1ncnc2c1sc1nc(-c3ccco3)c3c(c12)CC(C)(C)OC3	0	18	39*	7	39*	2	98*	94*
CCC(=O)Oc1ccc2c(C)cc(=O)oc2c1C	-1	17	4	2	39*	-23	94*	95*
CC1=CC2=NCC(O)CN2C=C1 (stereo not given)	2	-9	-4	-2	28*	-1	12	-5	GDH-TPI dose=9.3*
Cc1ccc(-n2[nH]c(C)c(C=Nc3ccc4[nH]c(=O)[nH]c4c3)c2=O)cc1	3	5	22	4	-2	-1	/	/
O=C(N/N=C/c1cccs1)c1cccc(NC(=O)c2ccccc2Cl)c1	2	8	18	-8	0	2	/	/
O=C(O)c1ccc(/C=N/n2cc(-c3ccccc3)[nH]c2=S)cc1	-4	-5	9	-3	37*	0	50*	38*
CCN1C[C@@H]2[C@@H]3C(=O)N(C)C(=O)[C@@H]3[C@](CC)(C1=O)N2C(=O)c1ccc(C(C)(C)C)cc1	-3	-2	-8	2	3	/	/	/
